Measured values from PubChem BioAssay (NCATS).
Inconclusive results are not listed. Active and inactive are the calls of the source. The call rests on the fitted dose curve; in most records, active means well fitted cell-killing curve with a large enough effect; inconclusive means small, poorly fitted or top-dose-only effect, or effect the other way; inactive means flat fitted curve, though single readings scatter.

Assays:
Assay in all cases: Primary qHTS to identify gynecologic anti-cancer compounds using libraries of approved drugs and bioactive compounds (AID 1345084); further: nearly all actives have a fitted effect of over 55% in size
Details in all cases: Gynecologic cancer cell panel viability, ATPlite luminescence, 48 h; series mostly up to 57.5 µM
[1] = system: JEG-3
Outline: (§1)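 Cell viability after 48 h drug treatment, ATPlite luminescence readout; five doses.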

[2] = system: OV90
Outline: as §1

[3] = system: PA-1
Outline: as §1

[4] = system: SKOV3
Outline: as §1

[5] = system: Tov-21-G
Outline: as §1

[6] = system: Tov112D
Outline: as §1
On the % scale 0 is the no-effect control and ±100 the full control effect; potency means the concentration at half of the fitted maximal effect.

C[C@@H]1C(=O)O[C@H]2[C@H](O)C34[C@H]5C[C@@H](C(C)(C)C)C36[C@@H](OC(=O)[C@@H]6O)O[C@@]4(C(=O)O5)[C@@]12O (some centres not stated)
inactive: Potency [1] | Potency [2] | Potency [3] | Potency [4] | Potency [5] | Potency [6]

CC(C)=CCC[C@](C)(O[C@@H]1O[C@H](CO)[C@@H](O)[C@H](O)[C@H]1O)[C@H]1CC[C@]2(C)[C@@H]1[C@H](O)CC1[C@@]3(C)CC[C@H](O)C(C)(C)C3[C@@H](O[C@@H]3O[C@H](CO)[C@@H](O)[C@H](O)[C@H]3O)C[C@]12C (some centres not stated)
inactive: Potency [1] | Potency [2] | Potency [3] | Potency [4] | Potency [5] | Potency [6]

CC(C)C(NC(=O)c1ccc2ccccc2n1)C(=O)NC(CC(=O)O)C(=O)COc1c(F)cccc1F (configuration not stated)
inactive: Potency [1] | Potency [2] | Potency [3] | Potency [4] | Potency [5] | Potency [6]

CC1=C(C(=O)O)/C(=C/CO[C@@H]2O[C@H](COC(=O)/C=C/c3ccc(O)cc3)[C@@H](O)[C@H](O)[C@H]2O)C(O)C1 (some centres not stated)
inactive: Potency [1] | Potency [2] | Potency [3] | Potency [4] | Potency [5] | Potency [6]

CC(=O)O[C@H]1C[C@@]2(C)[C@@H](CC[C@H]3[C@@]4(C)C=CC(=O)[C@@H](C)[C@@H]4[C@H](O)C(=O)[C@@]32C)/C1=C(/CCC=C(C)C)C(=O)O
inactive: Potency [1] | Potency [2] | Potency [3] | Potency [4] | Potency [5] | Potency [6]

CC[C@@](C)(Nc1ccnc(-c2c[nH]c3ncccc23)n1)C(=O)NCC(F)(F)F
inactive: Potency [1] | Potency [2] | Potency [3] | Potency [4] | Potency [5] | Potency [6]

CC1CC(C(O)C(C)(C)O)OC2CC3(C)C4(C)CCC5C(C)(C)C(=O)CCC5(C)C4CCC3(O)C12O (configuration not stated)
inactive: Potency [1] | Potency [2] | Potency [3] | Potency [4] | Potency [5] | Potency [6]

O=C(O)C(O[C@@H]1O[C@H](CO[C@@H]2O[C@H](CO)[C@@H](O)[C@H](O)[C@H]2O)[C@@H](O)[C@H](O)[C@H]1O)c1ccccc1 (some centres not stated)
inactive: Potency [1] | Potency [2] | Potency [3] | Potency [4] | Potency [5] | Potency [6]

CC1=CC(=O)C2(OC3OC(C)C(O)C(OC(=O)/C=C/c4ccccc4)C3O)C=COC(OC3OC(CO)C(O)C(O)C3O)C12 (configuration not stated)
inactive: Potency [1] | Potency [2] | Potency [3] | Potency [4] | Potency [5] | Potency [6]

C=C[C@H]1C(O[C@@H]2O[C@H](CO)[C@@H](O)[C@H](O)[C@H]2O)OC=C2C(=O)N3CCc4c([nH]c5ccccc45)[C@H]3C[C@H]21 (some centres not stated)
inactive: Potency [1] | Potency [2] | Potency [3] | Potency [4] | Potency [5] | Potency [6]

CCC(Nc1ncnc2nc[nH]c12)c1nc2cccc(F)c2c(=O)n1-c1ccccc1 (configuration not stated)
inactive: Potency [1] | Potency [2] | Potency [3] | Potency [4] | Potency [5] | Potency [6]

CC1(C)CCCC2(C)C=C(C(=O)O)C(O)CC12 (configuration not stated)
inactive: Potency [1] | Potency [2] | Potency [3] | Potency [4] | Potency [5] | Potency [6]

CC(C)CN(C[C@@H](O)[C@H](Cc1ccccc1)NC(=O)O[C@@H]1CO[C@H]2OCC[C@H]21)S(=O)(=O)c1ccc(N)cc1
inactive: Potency [1] | Potency [2] | Potency [3] | Potency [4] | Potency [5] | Potency [6]

CC(C)c1ccc2c(c1)C(=O)CC1[C@@](C)(C(=O)O)CCC[C@]21C (some centres not stated)
inactive: Potency [1] | Potency [2] | Potency [3] | Potency [4] | Potency [5] | Potency [6]

CCC[C@@H]1O[C@@H]2C[C@H]3[C@@H]4CCC5=CC(=O)C=C[C@]5(C)[C@H]4[C@@H](O)C[C@]3(C)[C@]2(C(=O)CO)O1
inactive: Potency [1] | Potency [2] | Potency [3] | Potency [4] | Potency [5] | Potency [6]

CC(c1ncncc1F)C(O)(Cn1cncn1)c1ccc(F)cc1F (configuration not stated)
inactive: Potency [1] | Potency [2] | Potency [3] | Potency [4] | Potency [5] | Potency [6]

COC(=O)[C@H](O)[C@H]1C(C)(C)[C@H](OC(=O)C(C)C)[C@@]2(O)C(=O)[C@]1(C)C1CC[C@]3(C)C(CC(=O)O[C@H]3c3ccoc3)[C@]13O[C@@H]32 (some centres not stated)
inactive: Potency [1] | Potency [2] | Potency [3] | Potency [4] | Potency [5] | Potency [6]

CCCOC(c1cc2nccc(C(=O)O)c2[nH]1)c1ccccc1Cl (configuration not stated)
inactive: Potency [1] | Potency [2] | Potency [3] | Potency [4] | Potency [5] | Potency [6]

C=C1C[C@]23C[C@H]1CC[C@H]2[C@@]1(C)CCC[C@@]2(C)C(=O)O[C@@H]([C@@H]3O)[C@@H]12
inactive: Potency [1] | Potency [2] | Potency [3] | Potency [4] | Potency [5] | Potency [6]

Cc1ccc(F)cc1C(=O)Nc1ccc(C(=O)N2Cc3cccn3Cc3ccccc32)c(Cl)c1
inactive: Potency [1] | Potency [2] | Potency [3] | Potency [4] | Potency [5] | Potency [6]

COC(=O)CC(O)CC(O)/C=C/c1c(C)ccc2c1C(O)CC(C)C2 (configuration not stated)
inactive: Potency [1] | Potency [2] | Potency [3] | Potency [4] | Potency [5] | Potency [6]

C=C1C(=O)OC2CC(C)=C(C(C)CCCO)C(O)C12 (configuration not stated)
inactive: Potency [1] | Potency [2] | Potency [3] | Potency [4] | Potency [5] | Potency [6]

C[C@H](NC(=O)CCc1nc2ccccc2c(=O)[nH]1)c1ccccc1
inactive: Potency [1] | Potency [2] | Potency [3] | Potency [4] | Potency [5] | Potency [6]

O=C(CC(c1ccccc1)c1ccccc1)N1CCN(C(c2ccccc2)c2ccccc2)CC1
inactive: Potency [1] | Potency [2] | Potency [3] | Potency [4] | Potency [5] | Potency [6]

C=C[C@H]1[C@H](O[C@@H]2O[C@H](CO)[C@@H](O)[C@H](O)[C@H]2O)OC=C(C(=O)OC)[C@H]1CC(=O)O
inactive: Potency [1] | Potency [2] | Potency [3] | Potency [4] | Potency [5] | Potency [6]

CC1(C=O)CC[C@]2(C(=O)O[C@@H]3O[C@H](CO)[C@@H](O)[C@H](O)[C@H]3O)CC[C@]3(C)C(=CCC4[C@@]5(C)C[C@H](O)[C@H](O[C@@H]6OC[C@@H](O)[C@H](O)[C@H]6O)[C@@](C)(CO)C5CC[C@]43C)C2C1 (some centres not stated)
inactive: activity change, negative = cytotoxicity [1] 12.1% [at 11.6 µM] | activity change, negative = cytotoxicity [2] 9.96% [at 11.6 µM] | activity change, negative = cytotoxicity [3] -2% [at 11.6 µM] | activity change, negative = cytotoxicity [4] 1.41% [at 11.6 µM] | activity change, negative = cytotoxicity [5] -1.76% [at 11.6 µM] | activity change, negative = cytotoxicity [6] -0.249% [at 11.6 µM]

CC1=C(C(=O)O)/C(=C\CO[C@@H]2O[C@H](CO)[C@@H](O)[C@H](O)[C@H]2O)C(OC(=O)/C=C/c2ccc(O)cc2)C1 (some centres not stated)
inactive: Potency [1] | Potency [2] | Potency [3] | Potency [4] | Potency [5] | Potency [6]

CCNCc1nc2c(N)nc3ccccc3c2n1CC(C)(C)O
inactive: Potency [1] | Potency [2] | Potency [3] | Potency [4] | Potency [5] | Potency [6]

CC(=O)OC1C[C@]2(C)C(O)CC(C)=C[C@H](OC(=O)c3ccc(O)cc3)C2[C@]1(O)C(C)C (some centres not stated)
inactive: Potency [1] | Potency [2] | Potency [3] | Potency [4] | Potency [5] | Potency [6]

Nc1ncnc2c1ncn2CCNCCCCCO
inactive: Potency [1] | Potency [2] | Potency [3] | Potency [4] | Potency [5] | Potency [6]

C/C1=C\CCC(C)CCO[C@@H]2O[C@H](CO[C@@H]3OC[C@H](O)[C@H](O)[C@H]3OC1=O)[C@@H](O)[C@H](O)[C@H]2O (some centres not stated)
inactive: Potency [1] | Potency [2] | Potency [3] | Potency [4] | Potency [5] | Potency [6]

O=C(NCC(O)CO)c1ccncc1Nc1ccc(I)cc1F (configuration not stated)
inactive: Potency [1] | Potency [3] | Potency [4] | Potency [6]
active: Potency [2] 79.4 nM | Potency [5] 1580 nM

CC1=CC(=O)C(=C(C)C)CC2C1CCC2(C)O (configuration not stated)
inactive: Potency [1] | Potency [2] | Potency [3] | Potency [4] | Potency [5] | Potency [6]

C/C=C/c1cc(OC)c2c(c1)[C@@H](C)[C@@H](c1ccc(O)c(OC)c1)O2
inactive: Potency [1] | Potency [2] | Potency [3] | Potency [4] | Potency [5] | Potency [6]

CC1CCC2(OC1)OC1CC3C4CC=C5CC(O)CC(O[C@@H]6OC[C@@H](O)[C@H](O)[C@H]6O)C5(C)C4CCC3(C)C1(O)C2C (some centres not stated)
inactive: Potency [1] | Potency [2] | Potency [3] | Potency [4] | Potency [5] | Potency [6]

CC1CCC2(CO)C(C(=O)O)=CCCC2C1(C)CCc1ccoc1 (configuration not stated)
inactive: Potency [1] | Potency [2] | Potency [3] | Potency [4] | Potency [5] | Potency [6]

COC(=O)C12C(=O)C(C)=C(O)C1(C)C(C)=CC1C3(CO)CCC(O)C(C)(C)C3CCC12C (configuration not stated)
inactive: Potency [1] | Potency [2] | Potency [3] | Potency [4] | Potency [5] | Potency [6]
